Assays:
Experiment in all cases: log2 ratio of Biotin-Ahx-Ub-VS probe labelling (fragment/DMSO); higher = less target engagement (more negative = stronger competition), active = hit call of the paper (q ≤ 0.05, log2 ratio ≤ -1)
Conditions in all cases: compound concentration: 200 uM; treatment time: 3 h
[1] = target: T1, USP42 (UniProt Q9H9J4)
T1 sequence (whole entry): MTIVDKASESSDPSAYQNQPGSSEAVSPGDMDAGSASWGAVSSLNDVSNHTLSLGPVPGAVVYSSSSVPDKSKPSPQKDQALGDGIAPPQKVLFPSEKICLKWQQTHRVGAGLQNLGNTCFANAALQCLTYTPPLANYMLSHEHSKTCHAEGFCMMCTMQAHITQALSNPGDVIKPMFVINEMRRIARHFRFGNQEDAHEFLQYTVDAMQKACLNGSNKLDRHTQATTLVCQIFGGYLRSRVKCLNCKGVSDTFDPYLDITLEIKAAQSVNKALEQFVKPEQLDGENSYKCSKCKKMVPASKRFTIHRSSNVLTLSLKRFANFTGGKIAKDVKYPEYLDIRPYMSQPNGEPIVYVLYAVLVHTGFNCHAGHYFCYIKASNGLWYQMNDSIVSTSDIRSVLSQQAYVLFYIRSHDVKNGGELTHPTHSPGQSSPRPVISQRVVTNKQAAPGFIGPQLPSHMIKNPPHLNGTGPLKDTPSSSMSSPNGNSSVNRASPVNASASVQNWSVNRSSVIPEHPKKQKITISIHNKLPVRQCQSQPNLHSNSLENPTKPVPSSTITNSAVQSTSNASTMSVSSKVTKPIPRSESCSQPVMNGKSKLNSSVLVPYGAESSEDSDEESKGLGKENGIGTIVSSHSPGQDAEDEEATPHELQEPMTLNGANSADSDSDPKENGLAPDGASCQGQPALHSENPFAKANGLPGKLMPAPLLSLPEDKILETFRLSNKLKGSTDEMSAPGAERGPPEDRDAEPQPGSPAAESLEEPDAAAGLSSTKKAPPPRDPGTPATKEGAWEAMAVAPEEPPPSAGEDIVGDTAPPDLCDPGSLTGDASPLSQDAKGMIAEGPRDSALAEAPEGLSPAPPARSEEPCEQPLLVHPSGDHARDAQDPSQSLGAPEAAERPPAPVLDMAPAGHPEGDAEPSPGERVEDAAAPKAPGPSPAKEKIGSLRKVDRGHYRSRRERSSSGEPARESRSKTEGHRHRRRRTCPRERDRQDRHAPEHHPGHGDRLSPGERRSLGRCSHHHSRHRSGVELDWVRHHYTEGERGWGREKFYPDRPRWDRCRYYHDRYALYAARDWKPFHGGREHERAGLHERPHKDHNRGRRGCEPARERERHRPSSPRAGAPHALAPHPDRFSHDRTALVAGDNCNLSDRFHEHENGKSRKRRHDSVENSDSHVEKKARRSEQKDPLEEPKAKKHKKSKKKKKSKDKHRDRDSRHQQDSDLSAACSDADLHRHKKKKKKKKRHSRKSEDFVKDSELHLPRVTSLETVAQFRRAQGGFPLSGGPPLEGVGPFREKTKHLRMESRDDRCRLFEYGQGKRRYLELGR
Method in brief: (§1)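 HEK293T lysate (495 µg per sample, in Tris/CHAPS/IGEPAL buffer with protease inhibitors) was exposed in triplicate for 3 h to fragment at 200 µM or to vehicle, then to Biotin-Ahx-Ub-VS at 0.5 µM final for 1 h. Labelled DUBs were enriched on NeutrAvidin, digested with LysC and trypsin, and analysed by diaPASEF LC-MS/MS. Spectronaut label-free quantities were normalised to the global median, and values are average log2 ratios of fragment over vehicle from an unpaired t-test. Only proteins with ≥2 unique peptides were used.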

[2] = target: USP46 (UniProt P62068)
Method in brief: as §1

[3] = target: T2, USP47 (UniProt Q96K76)
T2 sequence (whole entry): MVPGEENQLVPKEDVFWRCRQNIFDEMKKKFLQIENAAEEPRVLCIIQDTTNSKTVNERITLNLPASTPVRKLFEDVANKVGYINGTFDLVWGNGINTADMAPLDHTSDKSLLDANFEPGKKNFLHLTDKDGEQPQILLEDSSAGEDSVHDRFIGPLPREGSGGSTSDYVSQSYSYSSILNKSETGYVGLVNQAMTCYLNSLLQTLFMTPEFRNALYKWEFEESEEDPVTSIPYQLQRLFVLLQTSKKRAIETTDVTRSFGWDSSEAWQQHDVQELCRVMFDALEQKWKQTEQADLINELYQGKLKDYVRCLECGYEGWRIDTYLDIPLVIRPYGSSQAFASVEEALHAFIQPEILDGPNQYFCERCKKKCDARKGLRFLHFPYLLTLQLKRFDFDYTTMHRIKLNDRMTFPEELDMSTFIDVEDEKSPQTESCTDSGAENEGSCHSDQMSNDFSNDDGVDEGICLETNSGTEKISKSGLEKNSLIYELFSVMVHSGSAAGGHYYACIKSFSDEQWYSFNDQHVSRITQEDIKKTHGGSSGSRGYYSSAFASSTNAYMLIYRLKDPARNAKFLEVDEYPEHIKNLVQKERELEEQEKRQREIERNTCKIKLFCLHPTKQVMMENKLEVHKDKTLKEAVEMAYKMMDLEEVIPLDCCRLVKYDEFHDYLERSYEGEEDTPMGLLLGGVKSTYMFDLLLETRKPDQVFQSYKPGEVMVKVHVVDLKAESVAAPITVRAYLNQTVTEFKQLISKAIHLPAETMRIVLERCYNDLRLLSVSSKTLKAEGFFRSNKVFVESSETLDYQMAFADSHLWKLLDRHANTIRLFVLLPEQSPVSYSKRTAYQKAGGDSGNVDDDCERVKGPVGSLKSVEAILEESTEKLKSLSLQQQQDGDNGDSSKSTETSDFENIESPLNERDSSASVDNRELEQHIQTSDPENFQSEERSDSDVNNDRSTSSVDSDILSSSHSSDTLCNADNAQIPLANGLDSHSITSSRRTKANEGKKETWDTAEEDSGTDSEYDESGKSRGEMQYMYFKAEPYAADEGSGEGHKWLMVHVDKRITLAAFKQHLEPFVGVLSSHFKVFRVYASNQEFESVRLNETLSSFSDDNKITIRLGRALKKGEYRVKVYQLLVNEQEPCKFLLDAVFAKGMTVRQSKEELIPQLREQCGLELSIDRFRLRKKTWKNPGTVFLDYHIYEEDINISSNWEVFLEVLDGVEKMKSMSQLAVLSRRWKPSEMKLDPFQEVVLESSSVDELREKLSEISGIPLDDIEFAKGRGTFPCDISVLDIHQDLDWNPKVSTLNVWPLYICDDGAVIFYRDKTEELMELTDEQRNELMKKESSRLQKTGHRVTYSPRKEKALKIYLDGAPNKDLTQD
Method in brief: as §1

[4] = target: T3, USP48 (UniProt Q86UV5)
T3 sequence (whole entry): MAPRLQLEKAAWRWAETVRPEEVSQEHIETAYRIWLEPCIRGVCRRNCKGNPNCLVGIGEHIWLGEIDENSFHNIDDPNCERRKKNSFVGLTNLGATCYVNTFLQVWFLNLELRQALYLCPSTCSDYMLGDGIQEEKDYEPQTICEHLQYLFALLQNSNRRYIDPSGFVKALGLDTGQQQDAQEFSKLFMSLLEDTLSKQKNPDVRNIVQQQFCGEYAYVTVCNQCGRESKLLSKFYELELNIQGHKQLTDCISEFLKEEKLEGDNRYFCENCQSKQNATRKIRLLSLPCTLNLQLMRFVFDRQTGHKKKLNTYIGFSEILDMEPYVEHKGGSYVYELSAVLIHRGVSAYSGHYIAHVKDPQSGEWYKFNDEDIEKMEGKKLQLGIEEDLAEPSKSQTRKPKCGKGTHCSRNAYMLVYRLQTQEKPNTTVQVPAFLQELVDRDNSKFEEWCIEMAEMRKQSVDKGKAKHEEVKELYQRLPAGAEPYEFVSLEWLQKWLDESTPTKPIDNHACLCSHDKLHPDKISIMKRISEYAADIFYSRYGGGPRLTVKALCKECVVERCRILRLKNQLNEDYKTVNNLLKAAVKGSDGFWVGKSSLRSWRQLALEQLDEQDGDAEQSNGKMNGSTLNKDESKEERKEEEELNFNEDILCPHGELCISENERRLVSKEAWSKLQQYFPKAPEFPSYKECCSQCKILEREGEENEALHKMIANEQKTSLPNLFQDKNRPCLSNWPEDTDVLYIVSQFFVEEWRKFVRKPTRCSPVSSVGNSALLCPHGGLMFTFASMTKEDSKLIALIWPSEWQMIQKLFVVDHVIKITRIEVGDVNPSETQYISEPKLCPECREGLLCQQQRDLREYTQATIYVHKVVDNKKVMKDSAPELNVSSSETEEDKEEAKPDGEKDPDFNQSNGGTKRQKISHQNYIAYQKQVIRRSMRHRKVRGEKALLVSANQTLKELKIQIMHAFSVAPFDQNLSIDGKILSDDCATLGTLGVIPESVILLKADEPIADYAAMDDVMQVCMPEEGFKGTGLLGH
Method in brief: as §1

[5] = target: T4, USP5 (UniProt P45974)
T4 sequence (whole entry): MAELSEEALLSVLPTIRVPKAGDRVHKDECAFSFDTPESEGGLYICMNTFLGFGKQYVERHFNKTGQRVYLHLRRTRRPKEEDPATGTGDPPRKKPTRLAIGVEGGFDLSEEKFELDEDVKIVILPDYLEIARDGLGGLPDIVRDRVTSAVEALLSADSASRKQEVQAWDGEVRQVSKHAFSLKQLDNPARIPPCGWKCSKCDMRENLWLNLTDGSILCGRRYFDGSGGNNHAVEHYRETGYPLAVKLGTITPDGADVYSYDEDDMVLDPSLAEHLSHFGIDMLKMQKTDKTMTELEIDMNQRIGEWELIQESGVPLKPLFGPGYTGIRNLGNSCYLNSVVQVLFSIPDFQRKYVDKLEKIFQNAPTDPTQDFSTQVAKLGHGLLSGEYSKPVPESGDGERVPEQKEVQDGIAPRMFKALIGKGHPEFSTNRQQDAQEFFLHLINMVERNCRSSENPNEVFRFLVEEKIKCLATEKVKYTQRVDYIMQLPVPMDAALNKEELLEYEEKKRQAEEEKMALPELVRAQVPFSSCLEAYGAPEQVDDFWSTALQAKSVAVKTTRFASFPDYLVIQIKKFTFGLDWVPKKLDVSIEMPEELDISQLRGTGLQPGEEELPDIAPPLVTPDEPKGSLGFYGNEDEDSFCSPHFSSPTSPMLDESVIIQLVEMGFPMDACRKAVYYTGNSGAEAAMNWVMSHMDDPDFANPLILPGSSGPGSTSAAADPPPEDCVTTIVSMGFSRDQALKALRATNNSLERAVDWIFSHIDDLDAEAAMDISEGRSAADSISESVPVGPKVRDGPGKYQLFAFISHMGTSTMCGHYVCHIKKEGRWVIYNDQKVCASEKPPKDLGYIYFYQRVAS
Method in brief: as §1

[6] = target: USP54 (UniProt Q70EL1)
Method in brief: as §1

[7] = target: USP7 (UniProt Q93009)
Method in brief: as §1

[8] = target: T5, USP8 (UniProt P40818)
T5 sequence (whole entry): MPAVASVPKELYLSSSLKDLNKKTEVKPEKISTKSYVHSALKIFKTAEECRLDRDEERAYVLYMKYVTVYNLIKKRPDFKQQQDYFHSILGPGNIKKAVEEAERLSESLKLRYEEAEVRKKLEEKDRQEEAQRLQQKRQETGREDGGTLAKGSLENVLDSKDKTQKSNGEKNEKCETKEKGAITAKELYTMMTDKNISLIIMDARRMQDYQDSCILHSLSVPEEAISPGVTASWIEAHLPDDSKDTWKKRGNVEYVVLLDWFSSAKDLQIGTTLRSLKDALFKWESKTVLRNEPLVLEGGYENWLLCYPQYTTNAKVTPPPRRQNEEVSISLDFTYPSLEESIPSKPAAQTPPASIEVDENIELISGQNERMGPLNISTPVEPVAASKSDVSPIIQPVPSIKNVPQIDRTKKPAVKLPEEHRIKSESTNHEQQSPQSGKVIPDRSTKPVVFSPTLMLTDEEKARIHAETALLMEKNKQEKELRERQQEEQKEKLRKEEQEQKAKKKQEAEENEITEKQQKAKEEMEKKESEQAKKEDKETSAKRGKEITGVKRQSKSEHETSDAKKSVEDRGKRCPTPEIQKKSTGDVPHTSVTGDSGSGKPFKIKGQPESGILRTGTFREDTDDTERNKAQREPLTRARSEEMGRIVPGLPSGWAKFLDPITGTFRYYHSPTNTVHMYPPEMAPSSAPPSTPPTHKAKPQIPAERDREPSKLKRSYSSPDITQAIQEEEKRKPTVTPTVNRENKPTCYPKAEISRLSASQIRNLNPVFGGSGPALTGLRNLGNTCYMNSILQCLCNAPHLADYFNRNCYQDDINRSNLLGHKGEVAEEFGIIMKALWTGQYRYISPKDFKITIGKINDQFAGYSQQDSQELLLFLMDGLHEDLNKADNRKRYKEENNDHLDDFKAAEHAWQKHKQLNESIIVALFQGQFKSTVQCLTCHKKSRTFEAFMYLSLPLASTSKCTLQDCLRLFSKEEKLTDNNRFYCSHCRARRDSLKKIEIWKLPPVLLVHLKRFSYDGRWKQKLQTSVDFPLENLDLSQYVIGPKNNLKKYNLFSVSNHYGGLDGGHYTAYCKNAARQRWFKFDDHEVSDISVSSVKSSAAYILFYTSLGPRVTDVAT
Method in brief: as §1

Measured: log2 ratio of Biotin-Ahx-Ub-VS probe labelling

USP7, sequence (Q93009 whole entry, looked up): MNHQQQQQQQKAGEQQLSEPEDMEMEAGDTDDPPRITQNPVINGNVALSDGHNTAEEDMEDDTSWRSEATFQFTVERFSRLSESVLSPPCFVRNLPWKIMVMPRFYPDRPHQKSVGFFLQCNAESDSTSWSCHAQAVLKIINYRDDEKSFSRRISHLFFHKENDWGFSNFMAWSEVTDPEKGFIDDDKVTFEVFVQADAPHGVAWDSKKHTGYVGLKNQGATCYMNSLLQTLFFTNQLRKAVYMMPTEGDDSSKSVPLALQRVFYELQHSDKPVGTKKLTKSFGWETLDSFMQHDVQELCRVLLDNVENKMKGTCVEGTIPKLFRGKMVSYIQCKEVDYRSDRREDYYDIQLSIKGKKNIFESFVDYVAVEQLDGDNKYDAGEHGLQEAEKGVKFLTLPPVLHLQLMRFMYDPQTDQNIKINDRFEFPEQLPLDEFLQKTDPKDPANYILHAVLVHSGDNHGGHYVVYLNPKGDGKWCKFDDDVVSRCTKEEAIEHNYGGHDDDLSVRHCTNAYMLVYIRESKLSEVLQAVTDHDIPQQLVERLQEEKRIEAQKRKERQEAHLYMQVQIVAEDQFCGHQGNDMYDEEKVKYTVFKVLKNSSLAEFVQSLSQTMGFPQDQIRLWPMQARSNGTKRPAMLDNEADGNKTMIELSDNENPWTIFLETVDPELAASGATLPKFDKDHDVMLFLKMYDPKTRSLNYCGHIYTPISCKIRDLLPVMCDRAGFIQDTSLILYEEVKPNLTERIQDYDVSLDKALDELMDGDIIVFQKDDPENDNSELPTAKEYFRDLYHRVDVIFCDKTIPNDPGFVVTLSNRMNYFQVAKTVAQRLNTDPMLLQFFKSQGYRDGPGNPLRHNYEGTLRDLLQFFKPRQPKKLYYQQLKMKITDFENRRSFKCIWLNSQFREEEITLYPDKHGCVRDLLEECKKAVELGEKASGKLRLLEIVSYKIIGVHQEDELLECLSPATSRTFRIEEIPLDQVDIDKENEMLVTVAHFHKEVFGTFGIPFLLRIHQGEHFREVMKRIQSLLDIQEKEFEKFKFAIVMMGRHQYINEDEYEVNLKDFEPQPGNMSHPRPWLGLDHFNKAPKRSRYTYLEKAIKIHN
USP54, sequence (Q70EL1 whole entry): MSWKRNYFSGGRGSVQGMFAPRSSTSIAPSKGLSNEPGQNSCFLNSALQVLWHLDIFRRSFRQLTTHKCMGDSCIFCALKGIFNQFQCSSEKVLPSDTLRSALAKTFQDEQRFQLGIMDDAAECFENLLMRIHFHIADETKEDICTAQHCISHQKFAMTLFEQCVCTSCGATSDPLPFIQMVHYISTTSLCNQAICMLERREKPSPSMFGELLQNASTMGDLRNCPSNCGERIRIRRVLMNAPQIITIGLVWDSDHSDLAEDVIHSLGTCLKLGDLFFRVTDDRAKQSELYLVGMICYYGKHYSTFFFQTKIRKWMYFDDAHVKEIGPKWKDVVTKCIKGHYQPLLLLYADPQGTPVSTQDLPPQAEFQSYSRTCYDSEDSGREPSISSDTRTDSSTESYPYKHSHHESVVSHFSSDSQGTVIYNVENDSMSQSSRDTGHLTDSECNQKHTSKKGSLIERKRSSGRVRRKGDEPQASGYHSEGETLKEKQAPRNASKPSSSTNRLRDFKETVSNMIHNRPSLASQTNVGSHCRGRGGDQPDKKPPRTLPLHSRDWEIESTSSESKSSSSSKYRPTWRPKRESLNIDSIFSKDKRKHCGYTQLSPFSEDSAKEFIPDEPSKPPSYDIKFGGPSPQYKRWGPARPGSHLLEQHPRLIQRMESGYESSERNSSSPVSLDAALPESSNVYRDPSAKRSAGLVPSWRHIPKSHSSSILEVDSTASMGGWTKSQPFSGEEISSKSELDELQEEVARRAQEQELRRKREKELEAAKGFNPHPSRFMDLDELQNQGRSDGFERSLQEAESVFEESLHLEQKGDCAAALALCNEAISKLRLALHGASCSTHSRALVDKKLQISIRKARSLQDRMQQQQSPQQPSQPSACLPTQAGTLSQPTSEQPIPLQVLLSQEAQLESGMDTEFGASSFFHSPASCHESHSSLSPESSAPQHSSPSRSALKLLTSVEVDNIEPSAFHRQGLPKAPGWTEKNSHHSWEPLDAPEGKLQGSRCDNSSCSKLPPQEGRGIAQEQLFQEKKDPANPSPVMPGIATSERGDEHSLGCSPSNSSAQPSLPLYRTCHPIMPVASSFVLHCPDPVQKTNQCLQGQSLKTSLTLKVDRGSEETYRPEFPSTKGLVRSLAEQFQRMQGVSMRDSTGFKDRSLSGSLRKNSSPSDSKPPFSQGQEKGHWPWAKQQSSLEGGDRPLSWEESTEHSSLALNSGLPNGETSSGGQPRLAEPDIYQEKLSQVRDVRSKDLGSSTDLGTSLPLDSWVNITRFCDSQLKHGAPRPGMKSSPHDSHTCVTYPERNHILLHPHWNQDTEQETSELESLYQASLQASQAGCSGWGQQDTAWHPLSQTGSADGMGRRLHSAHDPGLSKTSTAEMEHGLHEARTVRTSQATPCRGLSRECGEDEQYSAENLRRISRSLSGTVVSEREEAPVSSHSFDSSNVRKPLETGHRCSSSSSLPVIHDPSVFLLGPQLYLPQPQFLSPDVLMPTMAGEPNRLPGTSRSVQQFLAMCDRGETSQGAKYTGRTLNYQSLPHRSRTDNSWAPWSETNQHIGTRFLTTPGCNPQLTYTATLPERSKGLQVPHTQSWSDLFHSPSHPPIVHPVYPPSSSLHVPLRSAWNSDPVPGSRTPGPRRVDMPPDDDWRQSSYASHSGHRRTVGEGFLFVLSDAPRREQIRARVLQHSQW
USP46, sequence (P62068 whole entry): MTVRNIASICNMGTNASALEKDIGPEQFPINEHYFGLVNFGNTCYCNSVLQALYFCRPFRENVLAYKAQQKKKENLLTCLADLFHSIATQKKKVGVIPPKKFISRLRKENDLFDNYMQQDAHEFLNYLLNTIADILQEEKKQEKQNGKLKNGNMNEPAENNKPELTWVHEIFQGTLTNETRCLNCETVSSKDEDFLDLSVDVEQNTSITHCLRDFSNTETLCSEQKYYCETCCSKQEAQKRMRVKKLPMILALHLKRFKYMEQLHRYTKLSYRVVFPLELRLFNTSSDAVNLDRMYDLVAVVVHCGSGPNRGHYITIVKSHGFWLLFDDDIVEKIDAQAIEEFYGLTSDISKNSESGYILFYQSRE

CC(=O)Nc1ccc(NC(=O)CCl)cc1
inactive: [1] 0.329 | [2] -0.0429 | [3] -0.31 | [4] -0.256 | [5] -0.0185 | [6] 0.408 | [7] -0.267 | [8] -0.236

Source: the supplement of paper PMC11732987, “Enantioselective OTUD7B fragment discovery through chemoproteomics screening and high-throughput optimisation” (Communications Chemistry, 2025)
